Results: PubChem BioAssay (Tox21)
Results filed as inconclusive are left out. Entries that show only a call come without a potency. Calls of active or inactive are those of the source. Unless noted, calls follow the shape of the dose curve; as a rule, active = well fitted curve in the direction sought with a large enough effect in the repeat runs; inconclusive = weak or mixed curves; inactive = no such curve, though single readings can be large; an effect the other way counts as inactive or inconclusive.

Key:
[1] = target: Retinoic acid receptor RXR-alpha (Homo sapiens) (UniProt P19793); assay: qHTS assay to identify small molecule agonists of the RXR signaling pathway (AID 1159527; calls by dose curve; also: nearly all actives have a fitted effect of over 35% in size)
Chain of Retinoic acid receptor RXR-alpha (Homo sapiens) (P19793 whole entry, looked up): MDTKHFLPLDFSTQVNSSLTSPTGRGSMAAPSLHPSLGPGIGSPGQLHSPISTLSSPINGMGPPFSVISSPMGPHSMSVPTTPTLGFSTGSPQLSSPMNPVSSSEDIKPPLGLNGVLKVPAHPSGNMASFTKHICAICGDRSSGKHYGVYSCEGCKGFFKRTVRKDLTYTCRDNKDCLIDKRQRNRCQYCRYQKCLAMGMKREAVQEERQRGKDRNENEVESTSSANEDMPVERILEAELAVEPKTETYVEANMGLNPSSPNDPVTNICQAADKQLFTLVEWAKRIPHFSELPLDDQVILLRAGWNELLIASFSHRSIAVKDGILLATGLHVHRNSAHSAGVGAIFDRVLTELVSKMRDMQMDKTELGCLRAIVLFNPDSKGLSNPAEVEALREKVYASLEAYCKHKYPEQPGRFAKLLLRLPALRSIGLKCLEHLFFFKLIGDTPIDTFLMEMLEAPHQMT
In short: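 Compounds in DMSO were added to RXR-alpha-UAS-bla HEK 293T cells kept in 2% charcoal-stripped serum, and incubated 16 hr at 37 C with 5% CO2. Reporter signal came from a 2 hr B/G FRET substrate step.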

[2] = qHTS assay to identify small molecule agonists of the RXR signaling pathway - cell viability counter screen (AID 1159529);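 also: HEK 293T cells carrying an RXR-alpha UAS beta-lactamase reporter; series mostly up to about 77 µM; nearly all actives have a fitted effect of over 50% in size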
In short: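 Counter screen: CellTiter-Glo luminescence. Cells: RXR-alpha-UAS-bla HEK 293T. Medium: 2% charcoal-stripped FBS. Treatment: 16 h, 37 C. Reagent incubation: 30 min, RT.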

[3] = qHTS assay to identify small molecule antagonists of the estrogen related receptor (ERR) signaling pathway - cell viability counter screen (AID 1224818);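 also: series mostly up to about 46 µM; viability measured after 17.5 h of compound exposure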
In short: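 Quantitative high-throughput viability counter screen in ERR cells. Compounds (DMSO) incubated 17.5 h at 37 C; read-out was CellTiter-Fluor fluorescence.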

[4] = qHTS assay to identify small molecule antagonists of the estrogen related receptor signaling pathway with the pleiotropic PPARgamma coactivator (PGC) cell viability counter screen (AID 1224822; also: series mostly up to about 46 µM)
In short: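 Cytotoxicity in the PGC/ERR cell line is assessed with CellTiter-Fluor, read as fluorescence intensity 30 min after reagent addition, following 17.5 h compound treatment at 37 C.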

[5] = qHTS assay to identify small molecule antagonists of the estrogen related receptor (ERR) signaling pathway from Tox21 library - cell viability counter screen (AID 1224834); also: nearly all actives have a fitted effect of over 30% in size
In short: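 Compounds in DMSO were pinned onto ERR cells that had been incubated for 6 h, and the plates were held at 37 C for 17.5 h. CellTiter-Fluor reagent was then added and fluorescence was measured after 30 min.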

[6] = target: Luciferin 4-monooxygenase (Photinus pyralis) (UniProt P08659); assay: qHTS assay to identify small molecule inhibitors of firefly luciferase (AID 1224835); also: series mostly up to about 120 µM; nearly all actives have a fitted effect of over 25% in size
Chain of Luciferin 4-monooxygenase (Photinus pyralis) (P08659 whole entry, looked up): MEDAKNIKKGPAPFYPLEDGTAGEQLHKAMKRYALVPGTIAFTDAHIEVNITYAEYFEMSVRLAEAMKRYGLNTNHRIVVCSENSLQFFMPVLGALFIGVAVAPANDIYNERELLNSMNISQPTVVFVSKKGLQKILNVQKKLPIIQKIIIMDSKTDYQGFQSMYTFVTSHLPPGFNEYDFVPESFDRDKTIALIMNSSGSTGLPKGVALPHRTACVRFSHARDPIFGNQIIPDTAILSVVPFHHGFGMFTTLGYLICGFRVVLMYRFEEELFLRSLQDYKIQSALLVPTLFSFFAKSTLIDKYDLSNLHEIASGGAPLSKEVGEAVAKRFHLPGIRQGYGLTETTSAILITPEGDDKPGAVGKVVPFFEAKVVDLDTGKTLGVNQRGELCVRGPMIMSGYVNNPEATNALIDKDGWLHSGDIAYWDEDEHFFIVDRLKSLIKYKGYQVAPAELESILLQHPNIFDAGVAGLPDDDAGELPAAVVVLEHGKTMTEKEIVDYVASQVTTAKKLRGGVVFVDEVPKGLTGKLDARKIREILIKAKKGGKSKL
In short: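 Biochemical qHTS: compounds run as interplate titrations against purified firefly enzyme, with D-luciferin and ATP each at its KM concentration. Light output recorded by CCD imaging.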

[7] = qHTS assay to identify small molecule agonists of the constitutive androstane receptor (CAR) signaling pathway - cell viability counter screen (AID 1224836); also: series mostly up to about 92 µM; nearly all actives have a fitted effect of over 45% in size
In short: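 Double-stable HepG2 hepatoma cells (hCAR plus CYP2B6-2.2kb) are treated for 23 h at 37 C with test compounds in 15-point concentration series. PK11195 at 0.75 uM final is co-added. Cell viability is quantified by CellTiter-Fluor.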

[8] = target: Nuclear receptor subfamily 1 group I member 3 (Homo sapiens) (UniProt Q14994); assay: qHTS assay to identify small molecule antagonists of the constitutive androstane receptor (CAR) signaling pathway (AID 1224838);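 also: HepG2 cells stably expressing hCAR with CYP2B6 luciferase reporter stimulated by CITCO; nearly all actives have a fitted effect of over 40% in size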
Chain of Nuclear receptor subfamily 1 group I member 3 (Homo sapiens) (Q14994 whole entry, looked up): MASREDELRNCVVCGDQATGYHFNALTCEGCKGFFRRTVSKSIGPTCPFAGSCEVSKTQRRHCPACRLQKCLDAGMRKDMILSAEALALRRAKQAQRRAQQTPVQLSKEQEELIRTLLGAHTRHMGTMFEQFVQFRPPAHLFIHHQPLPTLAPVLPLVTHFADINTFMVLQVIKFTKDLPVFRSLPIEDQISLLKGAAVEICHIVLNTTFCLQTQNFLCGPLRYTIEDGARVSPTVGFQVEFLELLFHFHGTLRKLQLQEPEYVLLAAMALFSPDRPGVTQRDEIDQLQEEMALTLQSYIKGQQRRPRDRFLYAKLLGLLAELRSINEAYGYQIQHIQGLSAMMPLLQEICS
In short: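 Luminescence from a CYP2B6-2.2kb promoter reporter in hCAR-expressing HepG2 cells reflects CAR signaling. Cells received compounds at 15 concentrations and 50 nM CITCO (final), then incubated 24 h at 37 C/5% CO2.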

[9] = target: Nuclear receptor subfamily 1 group I member 3 (Homo sapiens) (UniProt Q14994); assay: qHTS assay to identify small molecule agonists of the constitutive androstane receptor (CAR) signaling pathway (AID 1224839); also: nearly all actives have a fitted effect of over 15% in size; also: potency is read from the fitted curve at half-maximal effect
In short: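 Readout: firefly luciferase luminescence via ONE-Glo. System: HepG2 double-stable for hCAR and CYP2B6-2.2kb. Conditions: 15-point compound titration, PK11195 at 0.75 uM final, 24 h incubation.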

[10] = qHTS assay to identify small molecule antagonists of the estrogen related receptor signaling pathway with the pleiotropic PPARgamma coactivator (PGC) from Tox21 10K library - cell viability counter screen (AID 1224840; active = well fitted cell-killing curve with a large enough effect in the repeat runs, not every such curve was filed as active; also: nearly all actives have a fitted effect of over 40% in size)
In short: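 Cell viability is measured by CellTiter-Fluor fluorescence in PGC/ERR cells that receive compounds after a 6-hour attachment period and are then incubated 17.5 hours at 37 C.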

[11] = qHTS assay to identify small molecule agonists of the retinoic acid receptor (RAR) signaling pathway (AID 1159553)
In short: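 Quantitative high-throughput format: the Tox21 10K library was tested on C3RL4 RARE-luciferase cells for 6 hr at 37 C and 5% CO2, with luminescence measured after a 30 min room-temperature reagent step.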

[12] = qHTS assay to identify small molecule antagonists of the estrogen related receptor signaling pathway with the pleiotropic PPARgamma coactivator (PGC) from Tox21 10K library (AID 1224841; call rule not given here; also: actives are mostly falling curves and most rising ones were filed inactive; nearly all actives have a fitted effect of over 50% in size; also: potency is read from the fitted curve at half-maximal effect)
In short: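 Cells stably carrying the PGC/ERR reporter, seeded at 2,000 per well, received pin-transferred compounds 6 h post-plating. Exposure lasted 18 h at 37 C. Signal: One-Glo luminescence.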

[13] = qHTS assay to identify small molecule agonists of the estrogen related receptor signaling pathway with the pleiotropic PPARgamma coactivator (PGC) from Tox21 10K library (AID 1224842); also: nearly all actives have a fitted effect of over 15% in size
In short: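 PGC/ERR reporter cell line, 2,000 cells per well, incubated 6 h at 37 C before 23 nL compound in DMSO was added. After 18 h at 37 C, One-Glo luminescence read following 30 min at room temperature.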

[14] = qHTS assay to identify small molecule antagonists of the constitutive androstane receptor (CAR) signaling pathway - cell viability counter screen (AID 1224837); also: series mostly up to about 92 µM; nearly all actives have a fitted effect of over 45% in size
In short: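 Cells are seeded, rested 4 hr at 37 C/5% CO2, dosed with compound (15-point series) and 50 nM CITCO, incubated a further 23 hr, and then CellTiter-Fluor reagent is added before fluorescence is read. The line is HepG2 with stable hCAR and CYP2B6-2.2kb.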

[15] = qHTS assay to identify small molecule antagonists of the retinoic acid receptor (RAR) signaling pathway (AID 1159552; also: nearly all actives have a fitted effect of over 50% in size)
In short: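 Antagonism of retinol-induced RARE reporter activity was measured in C3RL4 cells. Exposure to compounds and 1 uM final retinol lasted 6 hr at 37 C, with luminescence as endpoint.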

Row | Structure (SMILES) | Potency [1] | outcome [2] | outcome [3] | outcome [4] | Potency [5] | Potency [6] | Potency [7] | outcome [8] | Potency [9] | outcome [10] | Potency [11] | Potency [12] | outcome [13] | Potency [14] | outcome [15]
1 | O=C(CCNNC(=O)c1ccncc1)NCc1ccccc1 | inactive | inactive | inactive | inactive | inactive | inactive | inactive | inactive | inactive | inactive | – | – | – | – | –
2 | COc1cc(N)ccc1C | inactive | inactive | – | – | – | inactive | inactive | inactive | – | – | inactive | 1.52 µM (active) | inactive | – | –
3 | CCc1ccc(C=O)cc1 | inactive | inactive | – | – | inactive | inactive | inactive | inactive | inactive | – | – | – | – | inactive | –
4 | CCC(C)(CCC(C)C)C(=O)O (stereo unspecified) | inactive | inactive | – | – | inactive | inactive | inactive | – | – | inactive | – | inactive | – | inactive | inactive
5 | CC(C)(C)c1cc(CCC(=O)NN)cc(C(C)(C)C)c1O | inactive | inactive | – | – | inactive | inactive | inactive | inactive | 30.6 µM (active) | – | – | inactive | inactive | inactive | inactive
